From PubChem BioAssay
An excerpt weighted towards active compounds, which were near 8% of everything screened.
KB-3-1 tox – KB-3-1 parental cell cytotoxicity; KB-3-1 viability, CellTiter-Glo ATP luminescence, 72 h; Potency, µM (top dose mostly 46.1 µM), most hits filed as cytotoxic; 400,000 compounds, 1.4% hits; also: % is scaled to controls: 0 for no effect and ±100 for the full control effect; nearly all actives have a fitted effect of over 60% in size
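Cytotoxicity measured as CellTiter-Glo luminescence after 72 h at 37 C. Compound titrations were pinned onto drug-naive KB-3-1 parental adenocarcinoma cells grown in DMEM with 10% FBS, and normalized data fitted to concentration-response curves.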
KB-V1 MDR tox – KB-V1 MDR subline cytotoxicity. AID 1347076. Potency, µM (titrated, usually from 46.1 µM), most hits filed as cytotoxic. KB-V1 MDR cells viability, CellTiter-Glo, 72 h. 400,000 compounds, 3.4% hits; also: % is scaled to controls: 0 for no effect and ±100 for the full control effect; nearly all actives have a fitted effect of over 60% in size
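Readout: CellTiter-Glo luminescence, 10 min after addition. Cells: KB-V1 MDR subline, 72 h at 37 degrees C with compound. Analysis: corrected, normalized data fitted to concentration-effect curves.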
MCF10A rerep – induces DNA re-replication in MCF 10a normal breast cells | Potency, µM (doses to about 46.1 µM), for inactives: at the top dose activity, positive = re-replication, most hits filed as activators | 350,000 compounds, 2.9% hits | MCF 10A DNA re-replication, Hoechst nuclear intensity, 48 h | AID 624296; also: % of control where 0% means no effect; nearly all actives have a fitted effect of over 50% in size
HT1080-NT tox – kills 2HG-producing HT-1080-NT fibrosarcoma cells | HT-1080-NT fibrosarcoma viability, CellTiter-Glo ATP luminescence, 48 h | Potency, µM (top dose mostly 46.1 µM), inactives show top-dose activity, negative = less viability, actives largely listed as cytotoxic | 360,000 compounds, 1.6% hits;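 also: NT is the 2HG producing partner of a matched IDH1 knockdown line; 0% = DMSO-treated cells and -100% = media-only wells without cells; nearly all actives have a fitted effect of over 55% in size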
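750 cells/well, RPMI + 5% FBS; 2 h settle, compound pin-transfer, 48 h at 37 degrees C. CellTiter-Glo 10 min RT, luminescence. Normalized to DMSO and media-only wells.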
SW480 rereplic – induces DNA re-replication in SW480 colon adenocarcinoma cells; SW480 DNA re-replication, Hoechst DNA content imaging, 48 h; Potency, µM (doses to about 46.1 µM), without a hit: top-dose re-replication activation, most hits filed as activators; 340,000 compounds, 1.8% hits; also: % of control where 0% means no effect; nearly all actives have a fitted effect of over 55% in size
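Compounds, transferred as 23 nL by pin tool, were incubated with cells for 48 hr; DNA content per nucleus was then quantified by Hoechst staining and fluorescence plate imaging.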
HT1080 IDH1KD tx – kills HT-1080 cells with IDH1 knockdown; HT-1080 IDH1 knockdown viability, ATP luminescence, 48 h; Potency, µM (series often up to 46.1 µM), for inactives: top-dose activity, negative = toxicity, usual class: cytotoxic; 360,000 compounds, 2% hits; AID 686971;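 also: 0% = DMSO wells and -100% = cell-free medium wells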
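Using the IDH1-knockdown HT-1080 line run in the same batch and compound series as the NT line, viability after 48 h at 37 °C was determined by CellTiter-Glo luminescence and expressed as % activity.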
The depositor's hits bear a star; i = inactive; ? = inconclusive; · = no result shown; ! = a repeat was not active. Calls follow the shape of the dose curve; as a rule, active = well fitted curve in the direction sought with a large enough effect; inconclusive = small, poorly fitted or top-dose-only effect, or another doubt; inactive = no such curve, though single readings can be large; an effect the other way counts as inactive or inconclusive. Potency is read from the fitted curve at half-maximal effect.

SMILES | KB-3-1 tox | KB-V1 MDR tox | MCF10A rerep | HT1080-NT tox | SW480 rereplic | HT1080 IDH1KD tx
O=C1NC[C@H](c2ccccc2)OC(=O)[C@@H](Cc2ccc(F)cc2)CC/C=C/C[C@H]1CC(=O)N(CCO)Cc1ccccc1 | ? | ? | ? | 23.1µM* | ? | ·
O=C(c1cnccn1)N1CCN(c2ccccc2F)CC1 | i | i | 2.7% | 0.1% | -8.1% | 0.2%
COc1ccc(OC)c(NC(=O)c2ccccc2N(Cc2ccccc2)S(C)(=O)=O)c1 | i | i | ? | -0.7% | -31.2% | 0.3%
COc1ccc(Cl)cc1NC(=O)CSc1cccc[n+]1[O-] | · | · | -1.1% | -2.1% | -12.0% | -8.5%
C[C@]12CCC(=O)CC1CCC1C2CC[C@@]2(C)C1CC[C@@]21CCO1 (stereo partly specified) | i | ? | ? | ? | 9.3% | ?
c1ccc(Cc2nn3c(Cn4nnc5ccccc54)nnc3s2)cc1 | i | 23.1µM* | 0.4% | -21.1% | -4.2% | -16.2%
Cc1nn(-c2ccccc2)c(C)c1C(=O)Nc1nnc(-c2ccco2)o1 | ? | 5.8µM* | 9.6% | -24.6% | ? | -23.5%
NCCCN(Cc1ccc(Cl)c(Cl)c1)c1ccccn1 | · | · | · | 12.6µM* | · | 11.2µM*
O=C(Nc1ccccc1)[C@@H]1CC=C[C@@H]2CCN(Cc3ccc(Cl)c(Cl)c3)C(=O)[C@@H]21 | i | 20.6µM*! | -3.2% | ? | 4.7% | ?
COc1cccc(/C=C2\SC(=S)N(CCC(=O)NC3C=CS(=O)(=O)C3)C2=O)c1 (stereo unspecified) | ? | i | ? | 16.4µM* | ? | ?
CC(=O)[C@@H]1[C@@H](C(=O)c2ccc(F)cc2)[C@]2(C(=O)Nc3ccccc32)[C@H]2C=Cc3cc(F)ccc3N12 | i | i | 20.6µM* | ? | ? | -17.1%
COc1ccc(-n2cc(CNCCc3ncc(C)[nH]3)c(-c3ccccc3Cl)n2)cc1 | i | i | 7.1% | -18.5% | 16.6% | -2.5%
COCc1ccc(C(=O)N2CCCC(N3CCN(c4ccccc4C)CC3)C2)s1 (stereo unspecified) | i | i | 4.1% | -5.8% | -23.0% | -1.0%
CCOc1ccc(OCCC(=O)OCC(=O)N2CCN(S(=O)(=O)c3ccc(C)cc3)CC2)cc1 | i | i | ? | ? | 11.0% | -15.0%
COC(=O)[C@@]12C[C@@H](CC(=O)NCCc3ccccc3OC)C(=O)N(Cc3ccco3)C1=CCC(C)(C)C2 | i | 14.6µM* | · | ? | · | ?
Cc1cccc(CSc2nc(N)c(C#N)c(-c3cccs3)c2C#N)c1 | ? | 11.2µM* | 18.1% | -9.6% | 0.6% | -26.8%
O=C(N/N=C/c1ccc2c(c1)OCO2)c1cc(-c2ccc(F)cc2)nc2ccccc12 | ? | 8.2µM* | 3.66µM* | ? | ? | ?
Cc1ccc(CN(C(=O)Nc2cccc(Cl)c2)c2ccccn2)cc1 | i | i | · | · | · | ·
O=C(NCC1OCCc2ccccc21)c1ccc(NC(=O)c2cccc(Br)c2)cc1 (stereo unspecified) | i | 2.59µM* | ? | 2.3% | -2.9% | 3.0%
Cc1ccc(SC[C@H](C)CN2CC[C@H](C)CCC2=O)cc1 | ? | 18.4µM*! | ? | -1.1% | ? | 7.1%
COc1ccc(/C=C(\C#N)C(=O)OCC(=O)NCc2ccccc2OC)cc1 | i | i | -1.2% | -9.7% | -42.0% | -23.0%
CC(C)(C)c1ccc(C(=O)N2CCC2(C)C(=O)NS(=O)(=O)c2ccc(C#N)cc2)cc1 (stereo unspecified) | i | i | · | 22.0% | · | 4.2%
COc1ccc(-c2cc(C(=O)Nc3cccnc3)c3ccccc3n2)cc1OC | ? | 9.2µM* | ? | -5.3% | -0.3% | -15.1%
Cc1ccc(S(=O)(=O)C2CS(=O)(=O)CC2O)cc1 (stereo unspecified) | i | i | 38.7% | 3.1% | -2.0% | 8.5%
CCCCCCC(C)NC(=S)Nc1cc(S(=O)(=O)N(C)C)ccc1C (stereo unspecified) | ? | ? | 18.4µM* | -10.6% | ? | ?
SMILES | KB-3-1 tox | KB-V1 MDR tox | MCF10A rerep | HT1080-NT tox | SW480 rereplic | HT1080 IDH1KD tx
CN(/N=C/c1ccc(N(C)C)cc1)C1=NS(=O)(=O)c2ccccc21 | ? | i | 8.2µM* | ? | 7.31µM* | ?
Cc1ccc(S(=O)(=O)N2CCN(C(=O)COC(=O)CCOc3ccc(C(C)(C)C)cc3)CC2)cc1 | i | i | 3.7% | -5.0% | 18.4µM* | -7.1%
O=C(Nc1ccc2c(c1)CCC2)c1cc(S(=O)(=O)Nc2ccc(F)cc2)c(Cl)cc1Cl | ? | 18.4µM* | ? | ? | 13.5% | ?
CC1(NC(=O)Cc2ccc(Cl)c(Cl)c2)CCS(=O)(=O)C1 (stereo unspecified) | i | i | ? | -0.8% | -8.8% | -1.4%
Cc1ccc(S(=O)(=O)NC(C)(C)CN2CCNCC2)cc1 | i | i | ? | 9.8% | 20.6µM* | 8.3%
Cc1ccc(N2CC(C(=O)Nc3nc4ccc(S(C)(=O)=O)cc4s3)CC2=O)cc1 (stereo unspecified) | ? | 6.51µM* | 3.3% | -0.2% | -0.7% | -8.8%
COCCCN(Cc1ccco1)C(=O)c1cc2c(s1)-c1ccccc1OC2 | ? | 10.3µM* | · | · | · | ·
CC(C)C[C@H](NC(=O)c1[nH]cnc1C(=O)Nc1ccc(CNC(=O)OC(C)(C)C)cc1)C(=O)OCc1ccccc1 | i | ? | 18.4µM* | ? | 9.5% | -23.9%
COc1ccc(NC(=O)C2(C)Cc3c(-c4ccc(NC(C)=O)cc4)ccnc3O2)cc1OC (stereo unspecified) | i | i | · | -1.2% | · | -10.5%
O=C(NCc1nnc(SCC(=O)N2CCOCC2)o1)c1ccccc1F | i | i | -3.1% | 3.2% | 3.0% | 1.4%
CCN1C(=O)[C@H]2[C@H]3CN=C(SCC4CC4)N3[C@@](Cc3ccccc3)(C(=O)OC)[C@H]2C1=O | i | i | 3.8% | -5.8% | 25.5% | -7.0%
CC(C)CC(NC(=O)C1CCC(C)CC1)C(=O)Nc1cccnc1 (stereo unspecified) | i | i | 1.1% | 0.5% | -6.2% | -0.4%
COC(=O)/C(C#N)=C/c1c(N2CCN(c3ccc(OC)cc3)CC2)nc2c(C)cccn2c1=O | i | i | 0.1% | -16.1% | -2.6% | -15.3%
COc1ccc(N2C(=S)N=C(Nc3ccccc3)C23CCCCC3)cc1 | i | i | ? | -1.8% | -2.6% | -13.2%
Cc1cc(C)c(NS(=O)(=O)c2cc(-c3cnc(C4CC4)o3)ccc2C)c(C)c1 | i | i | · | · | · | ·
Cc1ccc(/C=N/NC(=O)Cc2ccc(Cl)cc2)c(O)c1 | ? | 7.31µM* | 14.5% | ? | 7.31µM* | 18.4µM*
O=C(Nc1ccc2ncccc2c1)c1ccccc1Cl | i | i | -2.4% | -1.2% | ? | 9.4%
CCN(Cc1ccc2c(c1)OCCO2)C(=O)CN1C(=O)NC2(CCCCC2)C1=O | i | 18.4µM* | -2.3% | -2.3% | -4.5% | -3.0%
CC(=O)Nc1cccc(-c2nnc3n2CC(C)S3)c1 (stereo unspecified) | i | i | 3.4% | 14.2% | 1.0% | 20.9%
O=C(Nc1ccccc1)Nc1ncc(C(F)(F)F)cc1Cl | i | i | · | -1.0% | · | -0.3%
